Measured values reported in PubChem BioAssay (Tox21).
Inconclusive results are not listed. Unmarked numbers belong to inactive results. Calls follow the shape of the dose curve; as a rule, active = well fitted cell-killing curve with a large enough effect in the repeat runs; inconclusive = weak or mixed curves, or effect the other way; inactive = flat fitted curve, though single readings scatter. Non-standard residues stand in square brackets, D forms with d. Residues, ends and D or L forms follow the SMILES beside them. *: point of attachment. Sta = CC(C)C[C@H](N)[C@@H](O)CC(=O)O; Isovaleryl = CC(C)CC(=O)*

Assay: qHTS assay to identify small molecule antagonists of the androgen receptor (AR) signaling pathway using the MDA cell line - cell viability counter screen (AID 743041; also: nearly all actives have a fitted effect of over 45% in size)
Details: MDA-kb2 viability, CellTiter-Fluor, 16 h, cells co-treated with R1881 androgen agonist; series mostly up to 70.3 µM; viability change, negative = cytotoxic: at the top concentration
Source text: National Center for Advancing Translational Sciences [NCATS]
NIH Chemical Genomics Center [NCGC]
U.S. Environmental Protection Agency [EPA]
National Institutes of Environmental Health Sciences [NIEHS]
National Toxicology Program [NTP]
U.S. Food and Drug Administration [FDA]
Androgen receptor (AR), a nuclear hormone receptor, plays a critical role in AR-dependent prostate cancer and other androgen related diseases. Endocrine disrupting chemicals (EDCs) and their interactions with steroid hormone receptors like AR may cause disruption of normal endocrine function as well as interfere with metabolic homeostasis, reproduction, developmental and behavioral functions. To identify the compounds that inhibit AR signaling, MDA-kb2 AR-luc cell line (from ATCC, deposited by Wilson et al.) was used to screen the Tox21 10K compound library. MDA-kb2 AR-luc cell line is human breast carcinoma cell line that was stably transfected with a luciferase reporter gene under control of the MMTV promoter containing response elements for both androgen receptor (AR) and glucocorticoid receptor (GR). The cytotoxicity of the Tox21 compound library against the MDA-kb2 AR-luc cell line was tested in parallel by measuring the cell viability using CellTiter-Fluor assay (Promega, Madison, WI) in the same wells.
Tox21 Assay Protocol Summary:
MDA-kb2 AR-luc cells were dispensed at 3,000 cells/4 uL/well of culture medium into white wall/solid-bottom 1536-well plates using a Multidrop Combi (ThermoFisher Scientific, Waltham, MA) dispenser. After the assay plates were incubated at a 37C and 0% CO2 for 5 hr, 23 nL of compounds dissolved in DMSO, positive controls or DMSO only was transferred to the assay plate by a Pintool station (Kalypsys, San Diego, CA), followed by addition of 1 uL of agonist (R1881) in culture medium using a Bioraptr Flying Reagent Dispenser (FRD) workstation (Beckman Coulter, Indianapolis, IN, USA). The plates were incubated at a 37C and 0% CO2 for 16 h. After 15.5 h incubation, 1uL of CellTiter-Fluor reagent (Promega) was added using a Bioraptr FRD to each plate for measuring cytotoxicity. The fluorescence intensity was quantified on a ViewLux plate reader (PerkinElmer, Shelton, CT) following 30 min incubation at 37C and 0% CO2.
% is scaled to controls: 0 for no effect and ±100 for the full control effect.

Compound | viability change, negative = cytotoxic
CCOC(=O)CC | 5.6%
CC(=O)OC/C=C(/C)CCC=C(C)C | 17.3%
O=Cc1ccccc1S(=O)(=O)O | 5.02%
C[C@H]1COc2c(C3(N)CC3)c(F)cc3c(=O)c(C(=O)O)cn1c23 | 4.13%
COC(=O)c1c(C)cc(O)c(C)c1O | 10.5%
C=CCn1cc[n+](C)c1 | 3.69% [at 95 µM]
NC(=O)CC[C@@H](N)C(=O)O | 6.31%
C=CC(=O)OCC[N+](C)(C)C | 2.85% [at 95 µM]
N=C(N)N1CCc2ccccc2C1 | 14.4%
CCCCOCCCC | -2.65%
CN(C)c1cc(NC(=O)CNC(C)(C)C)c(O)c2c1C[C@H]1C[C@H]3[C@H](N(C)C)C(=O)C(C(N)=O)=C(O)[C@@]3(O)C(=O)C1=C2O | -4.69%
CC(=O)SC[C@@H](C)C(=O)N1CCC[C@H]1C(=O)N[C@@H](Cc1ccccc1)C(=O)O | 7.56%
Cc1ccc(O)c([N+](=O)[O-])c1 | -2.36% [at 95 µM]
CC(C)CC(=O)N[C@H](C(=O)N[C@H](C(=O)N[C@@H](CC(C)C)[C@@H](O)CC(=O)N[C@@H](C)C(=O)N[C@@H](CC(C)C)[C@@H](O)CC(=O)O)C(C)C)C(C)C (Isovaleryl-VV[Sta]A[Sta]-OH) | -6.49%
Cc1cc(N)no1 | 0.904% [at 95 µM]
NNC(=O)CCCCC(=O)NN | -0.939%
CCCCCCCCCCCC(C)=O | -0.401%
C[Si](C)(C)O[Si](O)(O)O | -0.369%
C[C@@H]1CC[C@@]2(OC1)O[C@H]1C[C@H]3[C@@H]4CC[C@H]5C[C@@H](O)CC[C@]5(C)[C@H]4CC(=O)[C@]3(C)[C@H]1[C@@H]2C | 21.2% [at 32.5 µM]
CC(C)(C)C(=O)CC(=O)C(C)(C)C | 0.0158% [at 95 µM]

Compound | viability change, negative = cytotoxic
NC[C@H]1O[C@H](O[C@H]2[C@H](O)[C@@H](O[C@H]3O[C@H](CO)[C@@H](O)[C@H](N)[C@H]3O)[C@H](N)C[C@@H]2N)[C@H](N)[C@@H](O)[C@@H]1O | -11.5%
NNC(=O)OCc1ccccc1 | -21.3%
Clc1cc(Cl)c(Cl)c(Cl)c1Cl | -3.2%
CCCC(=O)C(CC)Sc1ccoc1C (stereo not given) | -1.67%
CCc1ncc(C)[nH]1 | 6.86%
CC(C)(C)OC=O | 2.49% [at 95 µM]
COc1cc(NS(=O)(=O)c2ccc(N)cc2)ncn1 | 5.67% [at 32.5 µM]
CC(=O)Oc1ccc(C(C)=O)cc1 | -5.75% [at 95 µM]
O=C(O)CCCCCCCCCC(=O)O | 0.0718%
COC(=O)C(c1ccccc1Cl)N1CCc2sccc2C1 (stereo not given) | 2%
COc1ccc2cc(CCC(C)=O)ccc2c1 | 14.1% [at 32.5 µM]
CCCC[O][Al]([O]CCCC)[O]CCCC | 3.82%
C=CCCCCCCCCCCCCCC | 7.57% [at 32.5 µM]
COCc1nnc(-c2ccc[n+]([O-])c2)n1-c1c(Cl)c(Cl)cc2[nH]c(=O)c(=O)[nH]c12 | -0.2%
CSC(=O)c1cccc2nnsc12 | 12.7%
O=c1[nH]c(=O)c2cn[nH]c2[nH]1 | 0.0024%
COc1cc2nc(N3CCN(C(=O)C4CCCO4)CC3)nc(N)c2cc1OC (stereo not given) | 27.8%
CC(C)(O)c1ccc(C(C)(C)O)cc1 | -3.25%
CN1CCN(C(=O)C2CCCCC2)CC1 | 4.63%
CCCCCCCCCCCCCCBr | -3.85% [at 95 µM]
